High-throughput results as filed in PubChem BioAssay.
cardiac RTF act = cardiac RTF calcium sensitivity activators, primary screen, biochemical, IANBD-TnC fluorescence, EC20 calcium; Troponin I, cardiac muscle (Homo sapiens) + Troponin T, cardiac muscle (Homo sapiens) + …; activation, % at 7.2 µM; IANBD-labeled TnC RTF fluorescence at EC20 calcium; 0% EC20 calcium, 100% full calcium; 0.24% of 340,000 active;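 active means activation above the mean over all tested compounds plus 3 SD, cut at about 30% in these data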;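 further: rise in fluorescence read as greater calcium sensitivity of cardiac thin filaments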
CRFBP-R2 agonist = agonists of CRF-BP/CRF-R2 complex, primary screen, cell-based, HEK293, calcium dye fluorescence, uHTS; CRF-binding protein / CRF receptor 2 complex (human); calcium dye fluorescence (FLIPR); percent of saturating CRF peptide response; activation, % at 13.2 µM; 0.46% of 350,000 active;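 active means activation of at least 50%, plus an integration ratio under a set limit after plate pattern correction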;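 further: plate controls were neutral control wells without compound for no effect and CRF at EC100 for full effect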
RTF Ca sens inh = cardiac RTF calcium sensitivity inhibitors, primary screen, biochemical, IANBD-TnC fluorescence, EC70 calcium | Troponin I, cardiac muscle (Homo sapiens) + Troponin T, cardiac muscle (Homo sapiens) + … | IANBD-labeled cardiac RTF, Ca2+ fluorescence | inhibition, % at 7.15 µM | 0.12% of 340,000 active | AID 493244, 2011;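 active means inhibition above the mean inhibition of all tested compounds plus 3 SD, cut at about 17% in these data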;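 further: assay run at fixed EC70 calcium of 1.6 mM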
IDE act = human IDE activators in live cells, primary screen, fluorescence polarization, HEK cells, FAbeta-B substrate; Insulin-degrading enzyme (Homo sapiens), P14735; FAbeta-B cleavage; 0% vehicle, 100% cell-free pure enzyme wells; activation, % at 5.96 µM; 0.073% of 340,000 active;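 active means activation above the mean of all tested compounds plus 3 SD, set per screening campaign, cut at about 17% in these data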
Target sequence (P14735 whole entry, looked up): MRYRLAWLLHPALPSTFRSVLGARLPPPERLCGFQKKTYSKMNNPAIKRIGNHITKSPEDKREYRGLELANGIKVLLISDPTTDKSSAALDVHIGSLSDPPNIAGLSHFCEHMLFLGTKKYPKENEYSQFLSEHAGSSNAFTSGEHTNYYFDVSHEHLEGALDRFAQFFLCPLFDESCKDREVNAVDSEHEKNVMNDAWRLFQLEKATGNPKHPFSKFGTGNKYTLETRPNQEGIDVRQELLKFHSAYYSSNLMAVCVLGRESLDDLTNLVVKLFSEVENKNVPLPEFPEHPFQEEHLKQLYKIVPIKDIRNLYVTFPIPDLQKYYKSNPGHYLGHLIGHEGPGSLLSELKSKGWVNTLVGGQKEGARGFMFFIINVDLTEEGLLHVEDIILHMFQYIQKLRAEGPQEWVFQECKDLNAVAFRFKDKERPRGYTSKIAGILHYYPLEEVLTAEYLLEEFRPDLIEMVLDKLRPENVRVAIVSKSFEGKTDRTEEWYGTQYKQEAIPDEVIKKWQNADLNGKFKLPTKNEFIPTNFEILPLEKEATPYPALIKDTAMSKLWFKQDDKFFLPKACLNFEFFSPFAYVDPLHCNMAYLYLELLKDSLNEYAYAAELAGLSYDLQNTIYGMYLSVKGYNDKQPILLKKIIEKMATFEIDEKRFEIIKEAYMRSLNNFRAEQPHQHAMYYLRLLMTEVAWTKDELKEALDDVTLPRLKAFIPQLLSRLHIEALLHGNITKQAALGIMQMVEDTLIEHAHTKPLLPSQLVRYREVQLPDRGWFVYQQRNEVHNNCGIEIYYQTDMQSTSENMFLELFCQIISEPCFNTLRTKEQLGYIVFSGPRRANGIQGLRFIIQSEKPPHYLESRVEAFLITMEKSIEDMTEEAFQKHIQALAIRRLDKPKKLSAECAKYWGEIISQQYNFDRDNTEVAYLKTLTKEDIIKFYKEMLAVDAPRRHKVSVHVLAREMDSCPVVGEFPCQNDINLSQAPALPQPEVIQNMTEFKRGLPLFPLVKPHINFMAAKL
IDE cell inh = human IDE inhibitors in live cells, primary screen, fluorescence polarization, HEK cells, FAbetaB substrate | Insulin-degrading enzyme (Homo sapiens), P14735 | FAbetaB cleavage | inhibition, % at 5.59 µM | 0.41% of 320,000 active | AID 434962, 2010;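 active means percent inhibition above the average of all tested compounds plus 3 SD, set per screening campaign, cut at about 16% in these data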;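 further: IDE supplied by intact live HEK cells; FP after avidin binding of uncleaved biotin substrate so inhibition keeps polarization high; 0% = DMSO wells and 100% = 60 µM reference IDE inhibitor Ii1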
TPT1 inh = Candida albicans TPT1 enzyme inhibitors, primary screen, biochemical, fluorescence polarization | tRNA 2'-phosphotransferase TPT1 (Candida albicans SC5314) | recombinant caTPT1, FP RNA substrate dephosphorylation | inhibition, % at 5 µM | 0.81% of 300,000 active | AID 1962, 2009;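 active means inhibition above the mean of all tested compounds plus 3 SD, set per screening campaign, cut at about 24% in these data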;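 further: plate controls were DMSO alone for no effect and ferristatin control at 100 nM for full effect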
IDE inh confirm = human IDE inhibitors in live cells, confirmation, fluorescence polarization, HEK cells, FAbetaB substrate | FAbetaB cleavage | shares compounds with IDE cell inh | AID 435028, 2010 | 51% of 1,200 active | inhibition, % at 5.59 µM;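 active means mean inhibition across triplicate wells above the cutoff set by the earlier primary insulin-degrading enzyme screen, cut at about 16% in these data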;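 further: 0% = DMSO wells and 100% = 60 µM reference IDE inhibitor Ii1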
HEK293 tox = cytotoxicity in HEK cells, cytotoxicity control for IDE inhibitor project, cell-based, luminescence | HEK293 cytotoxicity, ATP luminescence | inhibition, % at 5.59 µM | AID 449730, 2010 | 28% of 1,200 active | shares compounds with IDE cell inh; in the data active means inhibition above about 22%;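 further: 0% = vehicle wells and 100% = reference cytotoxic drug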
* = called active by the depositor; i = inactive; x = not tested or not shown; + = active, no number; ! = a repeat was not active. A selection: hits, their analogues and other compounds. The true share with any hit is near 1.5%.

SMILES	cardiac RTF act	CRFBP-R2 agonist	RTF Ca sens inh	IDE act	IDE cell inh	TPT1 inh	IDE inh confirm	HEK293 tox
NC1=NC(=O)C(Cc2ccc(Br)cc2)S1 (stereo not given)	4	0	-1	4	3	-5	x	x
Cc1ccc(NC(=O)c2sc3nc(C)cc(C)c3c2N)cc1	-2	-1	-5	-13	21*	0	8	13
CCN1C(=O)/C(=C/C=C2/Sc3ccc4ccccc4c3N2CCO)SC1=S	5	-2	-11	-6	24*	8	9	13
COC(=O)c1c(NC(=O)COC(=O)C2CCC2)sc(C)c1C	-7	3	-5	4	-2	3	x	x
O=C(Nc1cccc(-n2cnnn2)c1)c1cccc(Cl)c1	0	-1	-4	-11	18*	-3	12	13
CCCNC(=O)Cn1sc2nc(C)cc(C)c2c1=O	-3	3	5	-48	40*	5	14	42*
Cc1cccc(N2C(=O)c3cccc4c(N(C)CCO)ccc(c34)C2=O)c1	331*	191*	-273	-72	79*	-29	110*	13
COc1cc(C=C(c2nc3ccccc3s2)c2nc3ccccc3s2)ccc1O	2	0	4	-44	27*	11	59*	13
N#CC1=C(N)Oc2cc(O)ccc2C1c1cccnc1 (stereo not given)	3	4	0	-35	82*	8	14	7
COc1cc(N=c2ssnc2Cl)c(OC)cc1Cl	-2	2	-9	-19	18*!	-4	12	34*
CN1CCN(C(=O)CCCN2C(=O)/C(=C/c3cccc(Br)c3)SC2=S)CC1	-2	3	7	3	x	x	x	x
O=C(O)c1ccc(/C=C2/SC(=S)N(Cc3ccccc3)C2=O)cc1	-2	-3	-11	1	x	x	x	x
CCSc1ccccc1C(=O)Nc1cc(OC)c(OC)c(OC)c1	-5	2	-15	-9	18*	-1	10	9
Cc1ccc(-c2ccccc2NC(=O)CS(=O)CC(=O)Nc2ccc(C)c(Cl)c2)o1 (stereo not given)	4	-1	1	-8	26*	-34	5	7
Cc1c(C(=O)C(=O)N2CC=C(c3ccccc3)CC2)c2ccccc2n1C	-3	-1	12	-2	16*	-2	2	55*
CC1=C(C(=O)N(C)C)CC(CC(=O)NCCN2CCOCC2)C(=O)N1Cc1ccc(F)cc1 (stereo not given)	x	-2	x	x	x	x	x	x
Cc1cc2cc(CCNS(=O)(=O)c3ccc(F)cc3)c(=O)[nH]c2cc1C	-1	1	-17	3	6	-3	x	x
CCOC(=O)c1cn(Cc2ccccc2)c2cc(C)nn2c1=O	-1	-1	-2	7	-4	-4	x	x
COc1cccc(C2=CC(c3ccccc3)n3nnnc3N2)c1 (stereo not given)	2	1	-15	-1	-1	1	x	x
O=c1cc(-c2ccccc2)oc2cc(O)ccc12	9	-3	4	-7	x	x	x	x
O=C(Nn1c(O)c(C=C2N=c3ccccc3=N2)sc1=S)c1ccccc1	7	5	0	-15	20*	7	15	6
CNS(=O)(=O)c1cc(-c2nnc(Nc3ccc(CC(N)=O)cc3)c3ccccc23)ccc1C	-5	1	4	1	0	-5	x	x
Cc1ccc(C(=O)C(OC(=O)CNC(=O)c2ccc(Cl)cc2)c2ccccc2)cc1 (stereo not given)	-4	0	4	3	17*	-1	1	10
O=C(NCCC1=CCCCC1)Nc1ccc2nsnc2c1	0	10	-1	-23	31*	-5	17*	11
COc1ccc2c(=O)c(Oc3ccc(C(=O)O)cc3)c(C(F)(F)F)oc2c1	4	0	-8	1	18*	-2	4	7
SMILES	cardiac RTF act	CRFBP-R2 agonist	RTF Ca sens inh	IDE act	IDE cell inh	TPT1 inh	IDE inh confirm	HEK293 tox
Cn1cnnc1SCC(=O)N1N=C2/C(=C/c3ccco3)CCCC2C1c1ccco1 (stereo not given)	9	-2	1	-24	17*	-1	9	13
COc1ccc(/C=N/NC(=O)c2ccc(F)cc2)cc1CN1CCc2cc(OC)c(OC)cc2C1C (stereo not given)	1	-1	1	0	0	1	x	x
CCCCNc1c2c3c(cccc3n(C)c1=O)C(=O)c1ccccc1-2	+	239*	i	30*	103*	-8	26*	32*
CCCCC(=O)Nc1ccccc1C(C)C	x	x	x	x	5	1	x	x
COc1ccc(NCC(=O)Nc2c(C)cccc2C)cc1S(=O)(=O)N1CCOCC1	x	-2	x	x	x	x	x	x
COc1cc(-c2noc(CCCC(=O)Nc3ccc(C(N)=O)cc3)n2)cc(OC)c1OC	x	-4	x	x	-11	-2	x	x
O=C(Nc1ccc(-c2nc3ccccc3s2)cc1)c1cc(-n2cnnc2)ccc1Cl	7	4	4	-8	22*	-3	5	67*
CC(=O)Oc1ccc(C(=O)Nc2cccnc2)cc1	4	2	-3	-2	-1	1	x	x
COC(=O)c1sccc1-n1cccc1C(=O)C(=O)N1CCOCC1	-4	-1	-1	4	-2	1	x	x
Cc1ccccc1OCC(=O)OCC(=O)NC1CCCC(C)C1C (stereo not given)	x	-1	x	x	x	x	x	x
O=C1/C(=C/c2cccc([N+](=O)[O-])c2)Oc2cc(O)ccc21	2	30	-5	1	5	22	x	x
CCOC(=O)N1CCN(S(=O)(=O)N2CCCC(C(=O)NC(C)c3ccccc3)C2)CC1 (stereo not given)	0	0	-2	-1	18*	1	7	10
